High-throughput results as filed in PubChem BioAssay.
Most compounds without a hit are left out; they make up all but 4% or so of the library.
TROY signal inh – inhibitors of TROY-driven NF-kB signaling, primary screen, Q293 LMP1-TROYcd cells, NF-kB luciferase, uHTS; actives 0.98% (n = 360,000); Q293 LMP1-TROYcd NF-kB luciferase reporter, 4 h; inhibition, % at 10 µM;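 active means compounds whose plate-normalised and pattern-corrected inhibition of the luciferase reporter signal at the single screening dose is 50% or more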
HIF-2a inh – HIF-2a reporter inhibitors, primary screen, luminescence, 786-0 RCC cells; AID 624352, 2012; actives 0.72% (n = 360,000); inhibition, % at 18.8 µM; 786-0 RCC cells HIF-2a reporter, luciferase luminescence, overnight;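 active means inhibition of the luminescence signal of 40% or more relative to plate controls, in a single-dose primary screen at 18.75 µM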
KKLEB tox – cytotoxicity in KKLEB CF airway cells, primary screen, cytotoxicity control for CF NF-kB inhibitor project, cell-based, uHTS, fluorescence assay plates; AID 602141, 2011; actives 0.36% (n = 360,000); KKLEB CF airway cells viability, ATPlite luminescence, overnight; stronger effect = lower value; cells stimulated with P. aeruginosa culture filtrate; activity change (cytotoxicity), % at 5 µM;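 active means corrected activity change at or below -50% at 5 µM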
Peg3 promoter – Peg3 promoter-driven luciferase inhibitors, primary screen, cell-based, HeLa, luciferase luminescence; HeLa PEG-Prom luciferase reporter, overnight; inhibition, % at 20 µM; actives 1.7% (n = 360,000); AID 588405, 2011;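 active means inhibition of at least 50% at 20 µM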
CF NFkB inh – inhibitors of PAF-induced NF-kB signaling, primary screen, cell-based, GFP fluorescence, uHTS; KKLEB NF-kB-GFP reporter, GFP fluorescence overnight; inhibition, % at 5 µM; actives 0.86% (n = 360,000);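 active means at least 50% inhibition at 5 µM, scaled per plate between neutral and stimulator controls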;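 further: PAF is a Pseudomonas aeruginosa culture filtrate used as stimulus; plate controls were PAF-stimulated DMSO wells for no effect and unstimulated DMSO wells for full effect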
TWEAK-Fn14 inh – inhibitors of TWEAK-Fn14 signaling, primary screen, luciferase reporter cells, uHTS; TWEAK-stimulated Fn14 reporter cells, luciferase luminescence, 8 h; inhibition, % at 10 µM; AID 1159606, 2016; actives 2% (n = 360,000); in the data active means inhibition above about 50%
* marks the source's active call; other numbers are inactive results.

SMILES	TROY signal inh	HIF-2a inh	KKLEB tox	Peg3 promoter	CF NFkB inh	TWEAK-Fn14 inh
O=C(OCCN1CCCC1=O)c1cncc(Br)c1	10	10	-8	1	21	3
O=C(O)c1ccccc1NS(=O)(=O)c1cccc(-n2sc3ccccc3c2=O)c1	45	16	73	42	86*	15
NC(=O)CSC1=Nc2ccccc2C2=NC(c3ccccc3)C(=O)N12 (centres undefined)	-7	2	10	11	7	12
Cc1ccc(C(C)C)cc1OCCOCCN1CCCC1	7	8	-2	0	-7	-3
CN1CCN(c2ccc(CNC(=O)c3cccc4c(-c5ccc(F)c(F)c5)coc34)cc2)CC1	-48	-46	-12	73*	-9	-141
O=C(N/N=C/c1ccccn1)c1cc(-c2ccc(Br)cc2)nc2ccccc12	-5	-30	5	75*	-27	100*
Cc1cc2nc(NCCCO)n(CC(=O)c3cc(C(C)(C)C)c(O)c(C(C)(C)C)c3)c2cc1C	48	-8	-44	94*	41	61*
Cc1onc(-c2c(F)cccc2Cl)c1C(=O)OCC(=O)NCc1ccco1	54*	-91	-13	-116	2	6
CC1=C(C(=O)Nc2ccccn2)C(c2ccccc2Cl)NC(=S)N1 (centres undefined)	-28	-160	-5	-146	5	-18
COc1cccc(-c2noc(-c3ccc4c(c3)OCO4)n2)c1	9	-144	-30	-210	-1	53*
CN1CCN(c2ccc(NC(=O)c3ccc4c(c3)OCCO4)cc2)CC1	32	-128	-4	-145	8	24
CCCCn1c(N)c(N(CC)C(=O)c2ccc(C#N)cc2)c(=O)[nH]c1=O	3	1	9	-7	1	21
COc1cc(C(=O)Nc2nnc(C(C)(C)C)s2)c([N+](=O)[O-])cc1OC	-23	10	-5	62*	2	18
O=C(CSc1nc2ncc(Br)cc2[nH]1)Nc1ccccc1-c1ccccc1	49	24	-9	53*	43	4
Cc1cc(C(=O)Nc2ccc(N3CCCCC3)cc2)no1	26	-98	0	-101	-3	73*
CCCCCCCCCC[n+]1cccc2c3ccccc3ccc21	51*	7	-50*	75*	49	73*
Cc1cc(C(=O)N/N=C2\CC(=O)CC(C)(C)C2)c(C)n1-c1ccccc1	53*	0	5	11	-6	22
COc1ccc(-c2n[nH]c(C)c2-c2ccc(Cl)cc2)c(O)c1	10	27	-5	62*	-14	2
O=C1C(Nc2ccc(O)cc2)=C/C(=N/S(=O)(=O)c2cccs2)c2ccccc21	58*	40*	-65*	106*	93*	95*
CN(CCCNC(=O)C1CCN(S(=O)(=O)c2cccc3nsnc23)CC1)Cc1ccccc1	12	9	4	10	-2	-4
COCCCNC(=O)N1c2ccccc2Sc2ccccc21	12	12	2	6	5	9
Cc1ccc(NC(=O)[C@H](C)NC(=O)C2CCN(C(=O)[C@@H](N)CC(C)C)CC2)cc1	-14	-6	3	-10	-1	6
Nc1nc(CCl)nc(Nc2ccc3ccccc3c2)n1	-27	-125	-37	-32	78*	16
COc1ccccc1NC(=O)CSc1nc2sc(C)c(C)c2c(=O)n1C	34	4	-6	-20	21	37
COc1ccc2cc(C(=O)Nc3ccc(S(N)(=O)=O)cc3)sc(=O)c2c1OC	-8	2	6	79*	-2	5
SMILES	TROY signal inh	HIF-2a inh	KKLEB tox	Peg3 promoter	CF NFkB inh	TWEAK-Fn14 inh
O=C(CN1c2ccccc2Sc2ccccc21)NNC(=O)Nc1cccc(Cl)c1	53*	37	-8	51*	28	40
CN(C)/C(=N\S(=O)(=O)c1ccccc1)c1ccc(F)cc1	-17	26	12	15	12	52*
CC(=O)c1cc(NC(=O)c2ccc(C)cc2)c(=O)oc1/C=C/N(C)C	54*	-42	2	-96	-12	0
O=c1c2ccccc2sn1-c1ccc(Cl)cc1	4	-240	-10	-128	64*	24
COC(=O)c1ccc(NC(=O)C2CC(=O)OC2c2ccccc2)cc1 (centres undefined)	-33	17	-2	8	0	-1
C=CCn1c(=O)/c(=C/c2ccc(O)cc2)s/c1=C(/C#N)c1nnc2n1CCCCC2	24	20	0	1	10	-2
CC(=O)Nc1ccc(S(=O)(=O)Oc2ccc(C=O)cc2)cc1	2	1	-4	9	3	0
O=C(Nc1ccc2c(c1)OCO2)NC1CCN(Cc2ccccc2)CC1	-47	-111	-2	-46	4	-28
CCCC(=O)NC1C2CC3CC(C2)CC1C3 (centres undefined)	-18	-25	-18	-64	-7	4
Cc1cc(C(=O)Cn2nnc3ccccc3c2=O)c(C)n1-c1ccccc1F	82*	-55	-33	-25	-2	73*
S=C(NCc1ccc(Cl)cc1)Nc1ccncc1	38	7	-15	5	8	47
Cc1ccc(N2CC(C(=O)Nc3ccc(S(=O)(=O)Nc4nccs4)cc3)CC2=O)cc1C (centres undefined)	12	4	1	-4	9	-8
COc1ccccc1C(=O)NNC(=O)c1cccc(F)c1	8	-66	2	-88	-13	67*
C[C@H]1CCC/C=C/[C@@H]2C[C@H](O)C[C@H]2[C@H](O)[C@H](S(=O)c2ccc(O)cc2)CC(=O)O1 (some centres undefined)	-33	29	-44	52*	66*	38
COc1cc(C(=O)Nc2nc(-c3ccc(Cl)cc3)c(C)s2)ccc1OCC(=O)Nc1ccc(F)cc1	35	-3	-58*	35	48	-24
O=C(Nc1ccc(Br)cc1)c1cccc(S(=O)(=O)Nc2ccccn2)c1	6	0	4	15	3	23
CCOc1ccc(-c2[nH]ncc2Oc2ccccc2OCC)c(O)c1	-17	25	-7	55*	3	31
COc1ccc(C(N)=O)cc1NC(=O)CC(O)(C(F)(F)F)C(F)(F)F	-6	-6	7	-1	-5	12
Fc1ccc(-n2nnnc2-c2cnc(-c3cccs3)nc2C(F)(F)F)cc1	59*	5	-15	100*	-7	102*
CC1(C(=O)Nc2cnc3ccccc3c2)CCN1Cc1ccccc1OC(F)F (centres undefined)	31	-16	-1	20	5	22
